# HSP90 inh – inhibitors of HSP90 luciferase refolding in rabbit reticulocyte lysate; hit rate 0.91% among 290,000; luciferase refolding luminescence, 3 h; inhibition, % at 5.6 µM;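 active = inhibition above the screen-wide mean plus 3 SD, computed separately per campaign, cut at about 16% in these data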;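 also: 0% = DMSO wells and 100% = 60 µM geldanamycin wells; inhibitors lower the luminescence because luciferase stays unfolded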
# NR0B1 inh – NR0B1 (DAX1) inhibition. HEK293 Gal4-DAX1 luciferase reporter, luminescence. P51843. inhibition, % at 6.75 µM. hit rate 0.99% among 340,000. AID 504766;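 active = inhibition above the mean over all tested compounds plus 3 SD, cut at about 4.2% in these data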;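 also: 0% = DAX1-transfected cells with DMSO and 100% = empty-vector control cells with DMSO; inhibition shows as a rise in luminescence from relieved DAX1 repression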
# Target sequence (P51843 207-470 limits assumed): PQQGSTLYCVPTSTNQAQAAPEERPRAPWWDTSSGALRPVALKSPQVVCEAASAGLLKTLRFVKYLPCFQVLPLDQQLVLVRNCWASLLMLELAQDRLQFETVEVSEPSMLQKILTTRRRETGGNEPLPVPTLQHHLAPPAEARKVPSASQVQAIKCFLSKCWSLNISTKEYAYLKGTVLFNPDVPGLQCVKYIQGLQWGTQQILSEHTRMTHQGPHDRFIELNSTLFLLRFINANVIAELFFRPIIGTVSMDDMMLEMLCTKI
# AHR activator – human AHR activation; P35869; AHR-responsive luciferase reporter cells, luminescence; activation, % at 5 µM; hit rate 2.5% among 320,000; AID 2796; in the data active = activation above about 47%;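 also: 0% = vehicle wells and 100% = reference agonist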
# HSF1 inhib – HSF1 inhibition | activity change, negative = inhibition, % at 7.5 µM (by protocol) | AID 2098 | hit rate 0.77% among 300,000 | NIH3T3-HGL HSE-luciferase, MG132-induced, luminescence 8 h; hits give low values;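 active = more than half of replicate wells show activity change below -50%, luminescence cut by over half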;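 also: luciferase reports HSF-1 transcriptional activity via heat shock element; 0% = median of DMSO wells and -100% = zero luminescence signal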
# FXN GAA850 act – increases GAA850 frataxin promoter reporter activity; HEK293 lucGAA850 FXN promoter luciferase reporter, 24 h; percent of 10 µM SAHA response; activation, % at 6 µM; hit rate 0.56% among 360,000; AID 540364;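 active = activation above the average of all compounds screened plus 3 SD, cutoff fixed separately per campaign, cut at about 7.5% in these data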;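 also: 0% = DMSO wells and 100% = 10 µM SAHA wells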
# HSF1 activator – increases HSF-1 driven luciferase reporter signal. AID 504408. NIH3T3-HGL HSF-1 luciferase reporter, MG132, 8 h; 100% = twice DMSO control signal. activation, % at 9 µM. hit rate 1.7% among 300,000;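 active = mean replicate activation of at least 50% with a set share of replicates each reaching 50%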;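 also: 0% = median of the neutral control wells and 100% = twice that signal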
# * = called active by the depositor; ? = inconclusive; · = not tested or not shown. Only some compounds are listed: those with a hit (about 5.9% of all), similar ones and a draw of the others.
SMILES,HSP90 inh,NR0B1 inh,AHR activator,HSF1 inhib,FXN GAA850 act,HSF1 activator
CC1CCN(C(=O)c2[nH]cnc2C(=O)Nc2nccs2)CC1,·,0,4,·,-2,·
COC(=O)[C@@H](NS(=O)(=O)c1ccc(F)cc1Br)C(C)C,·,-1,·,·,-1,·
O=c1c2ccccc2nc(SCc2cn3ccsc3n2)n1-c1ccccc1,2,0,-2,39,4,65*
CCOc1cc(/C=C/C(=O)c2ccc3c(c2)OCCO3)ccc1OCC(=O)N(C)C,0,-2,2,53,1,68*
O=C1C=C(Nc2ccc(O)cc2)C(=O)c2ccccc21,11,0,33,58,3,64*
Cn1c(NC(=O)c2cccnc2)nc2ccccc21,-1,1,78*,11,3,28
COc1ccc([C@@]23Oc4cc(OC)cc(OC)c4[C@]2(O)[C@H](O)[C@H](C(=O)N(C)C)[C@H]3c2ccccc2)cc1,·,-6,·,88*,-14,88*
COc1cc(OC)cc(-c2nnc(Nc3nc4c(F)cccc4s3)o2)c1,5,1,0,-11,1,-20
COc1cccc(NC(=O)CN(C)C(=O)c2cc3c(s2)CCCCC3)c1,·,0,1,·,-1,·
O=C(NC(=S)NNC(=O)c1cccs1)c1ccccc1,0,1,52*,6,3,10
CC1=NN(C(N)=S)C(=O)C1N=Nc1ccccc1O (stereo unspecified),1,-1,47*,-1,3,15
COc1ccc(C=C2C(=O)OC(C)(C)OC2=O)cc1OC,2,3,18,-4,1,13
Cc1ccccc1C(=O)NCC(=O)N1CCN(C/C=C/c2ccccc2)CC1,·,-1,2,·,0,·
C=Cc1ccc(Cn2c(C)c(C(=O)NCc3cccc([N+](=O)[O-])c3)sc2=O)cc1,·,·,·,·,0,·
CC(=O)COc1cccc2ccc(/C=C/c3ccc(Br)s3)nc12,2,1,72*,37,2,?
CCOc1ccccc1/C=N/n1c(COc2ccccc2)n[nH]c1=S,-1,0,9,-7,0,-2
COc1ccccc1NS(=O)(=O)c1ccc2[nH]c(=S)oc2c1,·,0,11,·,0,·
CC(=O)c1ccc(Nc2cc(C)nc3ccccc23)cc1,4,-2,6,1,-4,9
Cc1ccc(OCCC(=O)NNC(=O)c2cc(C)oc2C)cc1,·,4.4*,1,0,0,-2
O=C(COc1ccccc1)Nc1cc(Cl)ccc1Cl,-5,4.6*,2,8,1,11
COC(=O)c1cn(NC(=O)CCC2CCCC2)c(=O)c2ccccc12,2,0,3,-77*,-1,-81
COc1ccc(NC(=O)C2CCC(C(C)(C)C)CC2)cc1S(=O)(=O)N1CCOCC1 (stereo unspecified),·,-1,4,·,0,·
COc1ccccc1NC(=O)c1nn(C)cc1Br,-2,1,61*,-4,-1,7
O=c1cc(-c2cccc(Cl)c2)oc2cccc(O)c12,·,0,34,-1,3,-14
COc1cc(Cl)c(C)cc1NC(=O)c1ccc2c(c1)OCO2,1,3,73*,5,4,26
SMILES,HSP90 inh,NR0B1 inh,AHR activator,HSF1 inhib,FXN GAA850 act,HSF1 activator
COc1cccc(-c2nc(=S)c3c(o2)CCCC3)c1,0,5.1*,6,16,4,22
COc1ccc(/C=C/c2nc(-c3ccccc3)cc(=O)[nH]2)cc1,5,4,76*,3,3,4
CCOC(=O)c1c(NC(C)=O)sc2c(O)c(CN3CCN(CC)CC3)ccc12,0,0,-3,75,1,112*
[O-][n+]1cc(Cl)cc(Cl)c1,·,·,·,·,0,·
COc1cccc(CNC(=O)C2CCN(S(=O)(=O)c3ccc4c(c3)CCC(=O)N4)CC2)c1,-2,5.0*,-2,-3,-3,0
Cc1csc2nc(CSc3ccc(Cl)cc3)cn12,-1,2,-2,72,4,67*
CCCn1c(NC(=O)c2ccc(C)cc2)nc2ccccc21,-1,0,49*,10,4,33
O=C(NCC(=O)N1CCC(Cc2ccccc2)CC1)c1ccccc1F,·,3,·,·,5,·
O=C(c1ccccc1)c1coc2ccc(O)c(Cl)c12,1,3,-1,2,5,5
COc1ccc(N=C2S/C(=C\c3ccc(Cl)c([N+](=O)[O-])c3)C(=O)N2CCN(C)C)cc1,2,2,1,73,2,95*
CC(=O)NC(CC(=O)OC(C)C(=O)Nc1ccc(Cl)cn1)c1ccccc1 (stereo unspecified),·,0,-1,1,-2,-7
CC(Sc1nnc(C2CC2)n1C1CC1)C(=O)Nc1cccc(S(=O)(=O)N(C)C)c1 (stereo unspecified),·,0,-1,·,0,·
O=C(Nc1ccc2ccccc2c1)c1cc(F)c(F)cc1Cl,-3,4,-3,53,2,59*
O=C(Nc1cc(Cl)cc(Cl)c1)C1CCCC1,4,0,5,-1,3,2
CCn1cc([N+](=O)[O-])c(C(=O)NCc2ccc3c(c2)OCO3)n1,-1,4.9*,5,0,-1,5
COc1ccc(NC(=O)C2CC(=O)N/C(=N/N=C/c3ccco3)S2)cc1 (stereo unspecified),-8,·,-2,0,0,-5
Cc1csc(Sc2ccc(C(=O)OCC(=O)Nc3ccc(F)cc3[N+](=O)[O-])cc2[N+](=O)[O-])n1,-1,6.5*,6,-5,-1,-11
CSc1nnc(CCCCCNC(=O)OC(C)(C)C)o1,-1,-1,0,0,0,-1
Cc1noc(C)c1NC(=O)N(C)C[C@H]1Oc2ccc(NC(=O)C3CC3)cc2C(=O)N([C@H](C)CO)C[C@@H]1C,·,0,1,·,-1,·
COc1cc([N+](=O)[O-])c2ncsc2c1,-1,2,2,-40,1,-48
CC(C)(CO)CNC(=O)c1ccc2nc(Cc3cccc(Cl)c3)oc2c1,-2,2,2,-2,0,2
Cc1ccc(NC(=S)/N=C(\N)Nc2nc(C)c3ccccc3n2)cc1C,1,0,48*,9,4,13
Nc1nc(Oc2ccc(F)cc2)c(Br)c(=O)[nH]1,5,0,-1,-64*,4,-72
O=C1c2ccccc2C(=O)N1CCc1nc2ccccc2c(=O)n1CCCn1ccnc1,1,0,1,0,0,31

# Assay outcomes: PubChem, several laboratories
